NPSR antag – antagonists of human neuropeptide S receptor cAMP signaling; CHO-NPSR cells, cAMP TR-FRET, antagonist mode; Potency, µM (highest dose often 38.3 µM), usual class: inhibitors; hit rate 1% among 220,000; AID 1461; also: nearly all actives have a fitted effect of over 50% in size
TrxR1 inh – inhibitors of rat thioredoxin reductase 1. O89049. recombinant rTrxR1, NADPH fluorescence consumption, selenite substrate. Potency, µM (series often up to 114 µM), hits mostly inhibitors. hit rate 1% among 390,000. AID 588453; also: nearly all actives have a fitted effect of over 65% in size
Target sequence (O89049 whole entry, looked up): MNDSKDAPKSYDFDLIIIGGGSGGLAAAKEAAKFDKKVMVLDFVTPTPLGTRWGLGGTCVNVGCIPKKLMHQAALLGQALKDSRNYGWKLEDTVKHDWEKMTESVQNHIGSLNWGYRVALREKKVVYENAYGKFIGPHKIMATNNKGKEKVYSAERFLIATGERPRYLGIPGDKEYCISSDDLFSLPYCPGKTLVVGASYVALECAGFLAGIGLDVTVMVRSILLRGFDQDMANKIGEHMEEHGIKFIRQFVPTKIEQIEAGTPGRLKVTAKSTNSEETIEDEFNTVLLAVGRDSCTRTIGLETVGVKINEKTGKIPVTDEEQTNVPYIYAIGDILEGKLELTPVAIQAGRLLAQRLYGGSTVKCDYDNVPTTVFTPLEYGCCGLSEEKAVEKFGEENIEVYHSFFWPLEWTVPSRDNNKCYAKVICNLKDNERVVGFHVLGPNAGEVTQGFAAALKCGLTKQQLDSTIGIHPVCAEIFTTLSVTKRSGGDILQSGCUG
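Rat TrxR1 (90 nM in the dispensed reagent) was pre-reduced with 400 uM NADPH for 5 min at room temperature, then incubated with compound for 15 min. After 400 uM selenite was added, NADPH fluorescence (Ex 340/Em 450 nm) was followed for 8 min.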
TrxR1 substrate – is turned over as a substrate by rat TrxR1; O89049; purified TrxR1 substrate turnover, NADPH consumption readout; Potency, µM (top dose mostly 114 µM); hit rate 0.01% among 390,000; AID 588456; also: nearly all actives have a fitted effect of over 50% in size
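Rat TrxR1, dispensed at 90 nM, was prereduced with 400 uM NADPH (final) for 5 min at ~22 deg C, then incubated with compound 15 min before 400 uM selenite. A first-read NADPH fluorescence drop versus no-compound background flagged substrates.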
GALK inh – blocks human galactokinase activity | P51570 | Purified GALK, Kinase-Glo residual ATP luminescence | Potency, µM (top dose mostly 57.5 µM), most hits filed as inhibitors | hit rate 0.007% among 270,000
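Galactose (100 uM) and ATP (35 uM) were turned over by 5 nM GALK for 1 h at RT. Kinase-Glo Plus then converted the remaining ATP into a luminescent signal.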
Numbers stand for hits; 0 = inactive; ? = inconclusive; - = no result given; ! = not active in a repeat; [ ] = another dose, or the depositor's remark. Hits are enriched below; roughly 1.2% of the tested compounds scored in any of these assays. Calls follow the shape of the dose curve; as a rule, active = well fitted curve in the direction sought with a large enough effect; inconclusive = small, poorly fitted or top-dose-only effect, or another doubt; inactive = no such curve, though single readings can be large; an effect the other way counts as inactive or inconclusive.

SMILES | NPSR antag | TrxR1 inh | TrxR1 substrate | GALK inh
CN1C(=O)NC(c2cccc(O)c2)C(C(=O)c2cccs2)C1(O)C(F)(F)F (stereo not drawn) | ? | 31.6µM | 0 | 0
CCOc1ccc(N2C(=O)/C(=C\c3cccs3)C(=O)NC2=S)cc1 | ? | 22.4µM | 0 | 0
CC(=O)c1cccc(NC(=O)c2noc3c2CSc2ccccc2-3)c1 | - | ? | 0 | -
O=C1NC(=S)NC(=O)C1=Cc1c(Cl)cccc1Cl | - | 0 | 0 | -
CN1C(=O)/C(=C\c2ccc(Br)s2)C(=O)NC1=S | - | 3.16µM | 0 | 0
CSc1nc(N)c(N=Nc2ccc([As](=O)(O)O)cc2)c(=O)[nH]1 | 0 | 3.98µM | 0 | 0
CCC(=O)c1cn(Cc2ccccc2)c2ccccc12 | 0 | 0 | 0 | 0
O=C(Cc1ccccc1)NC(Cc1ccc(Cl)cc1)C(=O)O (stereo not drawn) | 0 | 0 | 0 | 0
CCc1ccc(N2C(=O)NC(=O)/C(=C\C=C\c3ccco3)C2=O)cc1 | 10µM | 0 | 0 | 0
COc1cc(C=C(C#N)C#N)cc(O)c1O | 0 | ? | - | -
COc1ccccc1C(=O)Nc1ccc2nc(SCC(=O)N(C)c3ccccc3)sc2c1 | - | 0 | 0 | -
COC(=O)C1=C(C(=O)OC)C2OC1c1cc3ccccc3cc12 | - | 2.51µM | 0 | -
C=CCN1C(=O)/C(=C/c2cc(C)n(-c3ccccn3)c2C)C(=O)NC1=S | 0 | 50.1µM | 0 | 0
O=C(c1ccco1)c1cn(Cc2ccccc2Cl)c2ccccc12 | 10µM | 0 | 0 | 0
FC(F)(F)c1ccc2c(c1)N(CCCN1CCN(CCCl)CC1)c1ccccc1S2 | 7.94µM | 0 | 0 | 0
CCOc1ccc(N2C(=O)/C(=C/c3ccco3)C(=O)NC2=S)cc1 | - | ? | 0 | 0
C[N+](C)(C)CC(=O)O | 0 | 26.7µM! | 0 | -
O=C1NC(=S)NC(=O)C1=Cc1ccc(Br)s1 | - | 4.47µM | 0 | 0
Cc1ccc(NC(=O)NCc2ccc3c(c2)CCN3C(=O)c2ccccc2)c(Cl)c1 | - | 0 | 0 | -
O=C1NC(=O)N(c2ccccc2)C(=O)/C1=C\C=C\c1ccccc1 | ? | 0 | 0 | -
O=C(Cc1ccc(N(CCCl)CCCl)cc1)NC(Cc1ccc(Cl)cc1)C(=O)O (stereo not drawn) | - | 39.8µM | 0 | 0
CC(C)c1ccc(N2C(=O)NC(=O)/C(=C/C=C/c3ccco3)C2=O)cc1 | 6.31µM | ? | 0 | -
CCN1C(=O)C(=C2C=C(C)OC(C)=C2)C(=O)N(CC)C1=S | 0 | 0 | 0 | 0
O=[N+]([O-])c1ccc(CN2CCN(c3ccc(Cl)cc3)CC2)o1 | - | ? | 0 | 0
N=C(N)c1c(O)n(C2CCCCC2)c(=O)n(C2CCCCC2)c1=O | 10µM | 0 | 0 | 0
SMILES | NPSR antag | TrxR1 inh | TrxR1 substrate | GALK inh
CCOc1cccc(=NC2CCCCC2)c2c(C)n(C)c(C)c12 | 7.94µM | 0[11.4 µM] | 0[11.4 µM] | 0
Cc1cc(C)cc(N2C(=O)NC(=O)/C(=C\C=C\c3ccco3)C2=O)c1 | 10µM | ? | 0 | 0
CC(O)C(C)OC(=O)[C@@H]1C[C@@H]2c3cccc4c3c(cn4C(C)C)C[C@H]2N(C)C1 (stereo partly drawn) | 0 | ? | - | -
CN(C)c1ccc(N=O)cc1 | - | 5.01µM | ? | -
CC(=O)NC(Cc1ccc(N(CCCl)CCCl)cc1)C(=O)O (stereo not drawn) | 0 | 31.6µM | 0 | 0
COc1ccccc1CNC(=O)CCC1N=C2c3ccccc3N=C(SCc3cccc(Cl)c3)N2C1=O (stereo not drawn) | - | 0 | 0 | -
Cc1cccc(Oc2nc3c(C)cccn3c(=O)c2/C=C(\C#N)c2nc3ccccc3s2)c1 | - | 0 | 0 | -
CN1C(=O)NC(=O)/C(=C\c2ccc([N+](=O)[O-])o2)C1=O | 0 | 15.8µM | 0 | 0
CCCC(=O)NC(Oc1ccc(C(C)=O)cc1)C(Cl)(Cl)Cl (stereo not drawn) | 0 | 25.1µM | 0 | 0
CCOC(=O)C1=CC(=C2C(=O)N(CC)C(=S)N(CC)C2=O)c2ccccc2O1 | 0 | 39.8µM | 0 | 0
OCCN1CCN(CCCN2c3ccccc3Sc3ccc(C(F)(F)F)cc32)CC1 | ? | 0 | 0 | 0
CCOc1ccccc1N=C1SCCCN1C | 0 | 0 | 0 | 0
C=C1CCN([C@@H](Cc2ccccc2)C(=O)Nc2ccc(OC)cc2)S(=O)(=O)c2ccccc21 | - | 0 | 0 | -
Cc1ccc(N2C(=O)NC(=O)/C(=C/C=C/c3ccco3)C2=O)cc1 | 0 | 0 | 0 | 0
CCOC(=O)N1C(C)CN(/[N+]([O-])=N/Oc2ccc([N+](=O)[O-])cc2[N+](=O)[O-])CC1C (stereo not drawn) | - | 25.1µM | 0 | -
C=CC[C@@H](CC/C=C/C=C/CC/C=C\[C@@H]1CSC([C@@H]2C[C@@H]2C)=N1)OC | - | 50.1µM | 0 | -
O=c1c(C=NCCN2CCNCC2)c(O)n(C2CCCCC2)c(=O)n1C1CCCCC1 | 0 | 0 | 0 | 0
CC1=NN(c2ccccc2)C(=O)/C1=C/c1c(O)[nH]c(=S)[nH]c1=O | 0 | 17.8µM | ? | 0
O=C(CCl)c1ccc(O)c(O)c1 | - | ? | 0 | -
CCCCCCCCCCCCCC(=O)O[C@@H]1[C@@H](C)[C@@]2(O)[C@@H](C=C(CO)C[C@@]3(O)C(=O)C(C)=C[C@@H]23)C2C(C)(C)[C@@]21OC(C)=O (stereo partly drawn) | ? | 0 | ? | -
Cc1oc(-c2ccccc2F)nc1CS(=O)CC(=O)N1CCC2(CC1)OCCO2 (stereo not drawn) | 0 | ? | 0 | 0
Cc1oc(-c2ccc(Cl)cc2)nc1CS(=O)CC(=O)N1CCC2(CC1)OCCO2 (stereo not drawn) | 0 | 50.1µM | 0 | 0
O=C1NC(=S)N(c2ccccc2F)C(=O)/C1=C\c1cccs1 | ? | 8.91µM | 0 | 0
C=CCn1c(O)c(/C=C2/C=c3ccccc3=N2)c(=O)[nH]c1=S | - | 20µM | 0 | 0
C=CCn1c(O)c(C=Nc2ccc(F)cc2)c(=O)[nH]c1=O | - | 0 | 0 | 0
SMILES | NPSR antag | TrxR1 inh | TrxR1 substrate | GALK inh
Cc1ccc(C(=O)CN2CCOCC2)cc1 | - | 0 | 0 | -
Cc1c(C)c2c(OCC(=O)N[C@@H](C)C(=O)O)cc3c(c2oc1=O)CCC(C)(C)O3 | - | 0 | 0 | 0
N#CC(C#N)=Cc1ccc(O)c(O)c1 | 0 | 16.8µM | 0 | -
O=C1NC(=O)N(CCC2=CCCCC2)C(=O)/C1=C/c1cccs1 | 0 | 7.94µM | 0 | 0
Cc1cccn2c(=O)c(/C=C(\C#N)c3nc4ccccc4s3)c(Oc3ccc(F)cc3)nc12 | - | 0 | 0 | -
COc1ccc(C[C@H]2NC[C@H](O)[C@H]2OC(C)=O)cc1 | - | 39.8µM | 0 | -
CN(C)[C@@H]1C(=O)C(C(N)=O)=C(O)[C@@]2(O)C(=O)C3=C(O)c4c(O)cccc4[C@@](C)(O)C3[C@H](O)C12 (stereo partly drawn) | - | 31.6µM! | 0 | -
O=C(O)CCCc1ccc(N(CCCl)CCCl)cc1 | 0 | 50.1µM | 0 | 0
COC(=O)C1=C(c2ccc3ccccc3c2)C[C@@H]2CC[C@H]1N2C | - | 0 | 0 | -
O=C(c1cn(Cc2ccccc2)c2ccccc12)C1CC1 | 10µM | 0 | 0 | 0
O=C1NC(=O)N(Cc2ccc(F)cc2)C(=O)/C1=C\C=C\c1ccco1 | ? | ? | 0 | 0
COc1ccc(N=Nc2c(O)[nH]c(=S)[nH]c2=O)cc1 | 0 | 0 | 0 | 0
CCNC(=O)[C@H]1O[C@@H](n2cnc3c(N)ncnc32)[C@H](O)[C@H]1O | 0 | 0 | - | -
